From PubChem BioAssay AID2066 (NMMLSC, 2009)
The campaign covered roughly 320,000 compounds. About 50 (0.02%) were called active.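 The calls were made as follows: active = GFP response relative to DMSO above a set limit, near screen average plus 3 SD (cut at about 150% in these data); inconclusive = fewer than 70 cells counted for the yeast strain; inactive = the rest.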 The list comes from a sample in which actives are over-represented; it also holds similar structures and randomly drawn compounds.

assay: modulators of AGP1-GFP expression in yeast TOR pathway, primary screen, cell-based, multiplex flow cytometry, S. cerevisiae, MLPCN library (AID 2066); conditions: 3 h, at 10 µM, stronger effect = higher value, GFP as percent of DMSO wells;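 also: median GFP channel fluorescence of the gated AGP1 strain per well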

GFP response vs DMSO, inactive:
CCOc1ccc(S(=O)(=O)N2CCC(C(=O)NCC(=O)Nc3cccc(Cl)c3C)CC2)cc1 93.8%, CC(C)c1ccc(NC(=O)CCN2C(=O)c3ccc([N+](=O)[O-])cc3C2=O)cc1 111%, CC(=O)Nc1ccc(S(=O)(=O)NCC(=O)OCC(=O)c2ccc[nH]2)cc1 107%, NC(=O)C1CC=CCC1C(=O)OCC(Cl)=C(Cl)Cl (configuration not stated) 105%, Cn1cccc1C(=O)OCC(=O)c1ccc(Br)s1 100%, O=C(Nc1c2c(nn1-c1cccc(Cl)c1)CS(=O)(=O)C2)c1cccs1 90.9%, Cc1cc(C)cc(OCC(=O)OCC(=O)NC2CCCC2)c1 87.5%, O=C(c1cccc(F)c1)N1CCN(c2ccc([N+](=O)[O-])c3cccnc23)CC1 90.5%, Cc1ccc(C(=O)Nc2ccn(C)n2)cc1 102%, O=C(O)CCCCOn1ccnc1 91.2%, CC(Sc1nnc(Cc2ccc([N+](=O)[O-])cc2)o1)C(N)=O (configuration not stated) 97.7%, CC(C)N1C(=O)N(c2ccccc2)C(C)(O)CC1(C)C (configuration not stated) 99.2%, CC(C)Cc1nnc(NC(=O)CCNC(=O)c2ccccc2Cl)s1 105%, COC(=O)c1sccc1-n1cccc1C(=O)C(=O)N1CCCCC1 92.6%, CCn1cc(C(=O)N2CC(C)CC(C)C2)c(=O)c2cc(S(=O)(=O)N3CCCC3)ccc21 (configuration not stated) 93.8%, C/C=C/c1ccc(OCC(=O)NNC(=O)CN(C)S(=O)(=O)c2ccc(C)cc2)c(OC)c1 91.6%, Cc1oc(C(N)=O)cc1COc1ccc(C(N)=O)cc1 101%, Cc1ccccc1NC(=O)C(C)c1ccc(-c2ccccc2)c(F)c1 (configuration not stated) 97.8%, COc1ccc(NC2=CC(=S)NC(C)(C)C2)cc1 99.9%, CC(=O)Nc1ccc(Nc2nc3c(S(=O)(=O)c4ccc(C)c(C)c4)nnn3c3ccccc23)cc1 100%, CC1(C)NC(=O)N(CC(=O)N2CCN(S(=O)(=O)c3ccccc3F)CC2)C1=O 95.5%, O=C(CCc1[nH]c2ccccc2c1Sc1ccccc1)N(CCO)CCO 99.2%
